In the library only some 3.5% were active in any assay of this set; here they are far more common.
rCAG binder = binders of r(CAG) RNA repeats, primary screen, biochemical, fluorescence; r(CAG) RNA repeat, TO-PRO-1 dye displacement fluorescence; inhibition, % at 3 µM; 1.3% of 370,000 active;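 active = inhibition above the plate cutoff, the mean of all test compounds on that plate plus 3 SD, cut at about 35% in these data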;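 note: higher means more dye released from RNA so lower well fluorescence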
DNMT1 block = human DNMT1 methyltransferase inhibitors, primary screen, biochemical, molecular beacon, fluorescence, HinP1I cleavage, uHTS; DNA (cytosine-5)-methyltransferase 1 (Homo sapiens), P26358; inhibition (reported as % activation of signal), % at 10 µM; 0.83% of 360,000 active; in the data active = inhibition above about 50%
PG9 binder = binders of HIV-1 gp120 antibody PG9, primary screen, biochemical, TR-FRET; HIV-1 gp120 / PG9 antibody interaction; TR-FRET gp120-PG9 antibody binding; inhibition, % at 6.7 µM; 0.43% of 360,000 active; in the data active = inhibition above about 8.5%
LEDGF integ inh = blockers of LEDGF/p75-dependent integrase strand transfer – biochemical, TR-FRET, high throughput, primary screen; HIV-1 integrase (with human LEDGF/p75); AID 743269, 2014; 0.64% of 370,000 active; inhibition, % at 3.7 µM; TR-FRET IN-LEDGF/p75 DNA integration, Eu/Cy5;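 active = inhibition above the screen-wide mean plus 3 SD, cut at about 13% in these data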;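 note: signal is the Cy5 over europium emission ratio at 671 and 618 nm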
UHRF1 MBD2 ctr = UHRF1 methylated DNA binding inhibitors, primary screen, counter-screen for MBD2 inhibitor project, biochemical, TR-FRET, human UHRF1, single concentration | E3 ubiquitin-protein ligase UHRF1 (Homo sapiens), Q96T88 | UHRF1 binding to methylated oligo | inhibition, % at 4.4 µM | 0.75% of 370,000 active; in the data active = inhibition above about 21%;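 note: UHRF1 SRA domain binding a hemimethylated CpG hairpin DNA probe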
MBD2 inh = inhibitors of MBD2 binding to methylated DNA, primary screen, biochemical, TR-FRET, DNA-binding domain, human | Methyl-CpG-binding domain protein 2 (Homo sapiens), Q9UBB5 | MBD2 binding to methylated oligonucleotide | inhibition, % at 4.4 µM | 0.31% of 370,000 active | AID 686964, 2013; in the data active = inhibition above about 13%
Target sequence (Q9UBB5 whole entry, looked up, the tested form may be a part): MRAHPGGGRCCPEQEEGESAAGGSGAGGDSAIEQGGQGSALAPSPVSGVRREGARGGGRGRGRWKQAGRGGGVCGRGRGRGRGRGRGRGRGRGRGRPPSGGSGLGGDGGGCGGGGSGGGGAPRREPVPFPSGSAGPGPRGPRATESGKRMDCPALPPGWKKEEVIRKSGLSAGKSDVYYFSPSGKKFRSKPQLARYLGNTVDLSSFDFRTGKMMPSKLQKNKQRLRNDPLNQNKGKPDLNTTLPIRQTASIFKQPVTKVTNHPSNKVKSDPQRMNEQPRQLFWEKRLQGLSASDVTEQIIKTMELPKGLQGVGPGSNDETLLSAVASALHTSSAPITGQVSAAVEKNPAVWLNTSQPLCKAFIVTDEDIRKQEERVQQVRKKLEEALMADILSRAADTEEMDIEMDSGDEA
PG9 binder conf = binders of anti-gp120 antibody PG9, confirmation, biochemical, TR-FRET; shares compounds with PG9 binder; TR-FRET PG9 antibody binding; inhibition, % at 6.7 µM; 90% of 1,500 active; AID 651571, 2012; in the data active = inhibition above about 9%
PGV04 counter = binders of control antibody PGV04, counter-screen for PG9 antibody binder project, biochemical, TR-FRET, distinct HIV envelope site. shares compounds with PG9 binder. TR-FRET PGV04 antibody-gp120 binding. inhibition, % at 6.7 µM. 95% of 1,500 active; in the data active = inhibition above about 9.5%
PG9 bind DR = small-molecule binders of antibody PG9, dose response, biochemical, TR-FRET, HIV-1 gp120 antibody. TR-FRET PG9 antibody-gp120 binding inhibition. IC50, µM. 95 tested, under 10 active. shares compounds with PG9 binder; in the data active = IC50 below about 10 µM
PGV04 binding DR = binders of control antibody PGV04, dose response, counter-screen for PG9 antibody binder project, biochemical, TR-FRET, distinct HIV envelope site; 20% of 95 active; IC50, µM; TR-FRET binding to control antibody PGV04; AID 651937, 2012; shares compounds with PG9 binder
PG126 DR counter = binders of control antibody PG126, dose response, counter-screen for PG9 antibody binder project, biochemical, TR-FRET, distinct HIV envelope site | shares compounds with PG9 binder | 20% of 95 active | IC50, µM | AID 651939, 2012 | TR-FRET binding to antibody PG126, counterscreen
Large screens that a line does not name were inactive (follow-up assays come after a bar, where shown). Cut-off read from the data, not from the text of the source, unless noted: active = IC50 below about 9 µM; inactive = the rest.

S=c1[nH]nc(-c2ccccn2)n1/N=C/c1ccc(-c2ccccc2Br)o1	PG9 binder 15 | PG9 binder conf inactive | PGV04 counter 25
Cc1cc(OCC(=O)OCC(=O)N2CCCc3ccccc32)ccc1Cl	none
COCCCN1C(=O)[C@H](CC(=O)N2CCCCC2)[C@]2(C(=O)OC)CCCCC=C12	none (no result: DNMT1 block, PG9 binder)
Cc1nc(SCC(=O)NC(C)c2ccccc2)c2oc3ccccc3c2n1 (stereo unspecified)	PG9 binder 15 | PG9 binder conf inactive | PGV04 counter 9.6
COc1ccccc1-c1noc(Cn2cc(S(=O)(=O)N3CCCC3)ccc2=O)n1	none
CC(C)c1nnc(NC(=O)c2ccc3ccccc3c2)s1	PG9 binder 11 | PG9 binder conf 18 | PGV04 counter 32
COC1=C(Nc2ccc(C)cc2)C(=O)c2ccccc2C1=O	none
CC1(C(=O)NCc2ccccc2)CSCC(=O)N1C1CC1 (stereo unspecified)	none (no result: DNMT1 block)
COc1ccc(C(=O)Nc2nc3ccc(S(C)(=O)=O)cc3s2)cc1	PG9 binder 46 | PG9 binder conf 41 | PGV04 counter 58
Cc1nc2ccc(Br)cc2c(-c2ccccc2)c1C(=O)O	PG9 binder 55 | PG9 binder conf 65 | PGV04 counter 77
CC(C)CCN1C(=O)CSCC1(C)C(=O)Nc1ccc2c(c1)OCCO2 (stereo unspecified)	none (no result: DNMT1 block)
Cc1ccccc1N1CC(C(=O)Nc2nnc(SCC(=O)Nc3nccs3)s2)CC1=O (stereo unspecified)	none
O=C(Nc1sc2c(c1C(=O)NCc1ccco1)CCCC2)c1ccc2c(c1)OCO2	PG9 binder 15 | PG9 binder conf 8.6 | PGV04 counter 20
COc1cccc(CNC(=O)CCCn2c(=S)[nH]c3cc4c(cc3c2=O)OCO4)c1	PG9 binder 27.6 | PG9 binder conf 15.2 | PGV04 counter 22.8
N/C(=N\c1nc(CSc2nc3ccccc3s2)cc(=O)[nH]1)Nc1ccc(F)cc1	PG9 binder 9.3 | PG9 binder conf 27 | PGV04 counter 40
O=C(CCn1nnc2ccccc21)Nc1nnc(-c2ccccc2F)s1	PG9 binder 13 | PG9 binder conf 23 | PGV04 counter 38
CC[C@@]1(O)C(=O)OCc2c1cc1n(c2=O)Cc2cc3c(CN(C)C)c(O)ccc3nc2-1	PG9 binder 12 | PG9 binder conf 12 | PGV04 counter 20
COC(=O)c1c(NS(=O)(=O)c2cccs2)sc2c1CCCC2	none
CCOC(=O)Cc1nc(N2CCN(C(=O)C3CCCO3)CC2)c2c(C)c(C(=O)OCC)sc2n1 (stereo unspecified)	none (no result: DNMT1 block, PG9 binder)
COc1ccccc1NC(=O)CSc1nnc(-c2ccc(C)cc2)o1	none
CCc1nnc(NC(=O)CSc2nc(-c3ccccc3)nc3ccccc23)s1	none
CCn1nc(NS(=O)(=O)c2ccc(C)cc2)c2cc3ccccc3nc21	none
CCOC(=O)Cn1c(=NC(=O)CSC(C)=O)sc2cc(OC)ccc21	PG9 binder 13 | PG9 binder conf 18 | PGV04 counter 23
CCN(CC)CCNC(=O)c1ccc(NC(=O)c2cc(-c3ccco3)nc3ccccc23)cc1	none
O=c1ccc(-c2ccc(S(=O)(=O)N3CCN(c4ccccc4)CC3)o2)n[nH]1	PG9 binder 25.0 | PG9 binder conf 43.0 | PGV04 counter 47.7
C=CCN(CC#CC(=C)C)Cc1ccc(OC)cc1OC	none (no result: DNMT1 block, PG9 binder)
Cc1cccc(C)c1NC(=O)CNC(=O)c1cn(-c2ccccc2)nc1-c1ccccc1	none
COc1ccc(-c2ccc(SCC(=O)NC3CCCC3)nn2)cc1	none
CN(c1ccc(F)cc1)S(=O)(=O)c1ccc2[nH]cc(C(=O)O)c(=O)c2c1	PG9 binder 9.6 | PG9 binder conf 16 | PGV04 counter 19
Cc1ccc(-c2cc(C(=O)NN=Cc3c(O)ccc4ccccc34)[nH]n2)cc1C	none (no result: DNMT1 block, PG9 binder)
Cc1ccc(-c2nn(-c3ccccc3)cc2C(=O)OCC(=O)Nc2ncc(Cl)cc2Cl)cc1	PG9 binder 20 | PG9 binder conf 12 | PGV04 counter 27
COC(=O)Nc1nc(-c2ccccc2)c(C(=O)c2ccc(Cl)cc2)s1	PG9 binder 44 | PG9 binder conf 44 | PGV04 counter 65
CCSc1nnc(NC(=O)CCCOc2ccc(C)cc2)s1	PG9 binder 21.0 | PG9 binder conf 13.2 | PGV04 counter 48.7
O=C(Nc1ccon1)c1sc2cc(F)ccc2c1Cl	PG9 binder 15.0 | PG9 binder conf 23.8 | PGV04 counter 45.8
Cc1cc(NCCCOC(C)C)n2c(nc3ccccc32)c1C#N	PG9 binder 11 | PG9 binder conf 22 | PGV04 counter 33
CCOC(=O)c1cc2sc(C)cc2n1CC(=O)Nc1cccc(C)c1C	PG9 binder 11 | PG9 binder conf 11 | PGV04 counter 17
CC(Sc1cnc2ccccc2n1)C(=O)O (stereo unspecified)	PG9 binder 13 | PG9 binder conf 18 | PGV04 counter 23
O=C(CS(=O)(=O)Cc1ccccc1)Nc1nc2c(s1)CCCC2	none
O=C(O)C1CC=CCC1C(=O)N1CCN(c2nc(-c3ccccc3Cl)c3cc(Br)ccc3n2)CC1 (stereo unspecified)	PG9 binder 12.7 | PG9 binder conf 25.4 | PGV04 counter 40.9
